Compound activity deposited in PubChem by National Center for Advancing Translational Sciences (NCATS).
VACV Venus inh: vaccinia inhibition (Venus reporter) | Vaccinia virus Venus reporter expression, fluorescence | Potency, µM (top dose mostly 36.5 µM), usual class: inhibitors | 330,000 compounds, 0.46% hits; calls by dose curve; tested in A549 cells; further: nearly all actives have a fitted effect of over 30% in size
Vaccinia mCherry: inhibitors of vaccinia virus infection (mCherry reporter signal). Vaccinia virus mCherry reporter infection, fluorescence. Potency, µM (doses to about 36.5 µM), actives largely listed as inhibitors. 310,000 compounds, 0.63% hits. AID 720579; calls by dose curve; tested in A549 cells; further: nearly all actives have a fitted effect of over 35% in size
HCV inhibitor: HCV inhibition; Huh7.5.1 HCVcc-Cre infection, luciferase reporter, 44 h; Potency, µM (titrated, usually from 41.8 µM), most hits filed as inhibitors; 340,000 compounds, 3.4% hits
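Reporter virus HCVcc-Cre (~0.5 moi) infects cells exposed to compound; seeding density 1,000 cells/well with 4 h settling beforehand. Luminescence, 15 sec read, taken 44 h post-infection following a 15 min RT substrate incubation.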
NS1 inh: inhibitors of influenza NS1 protein function; Potency, µM (doses to about 46.1 µM); 270,000 compounds, 0.4% hits; AID 2326; calls by dose curve; further: actives are rising curves; nearly all actives have a fitted effect of over 50% in size
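A cell-based growth assay was used: compounds that relieve NS1-induced slow growth of budding yeast raise OD600. Assay medium was yeast nitrogen base with ammonium sulphate and -URA supplement, pH 6.0, with 2% galactose.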
Pf growth 48h: P. falciparum growth inhibition at 48 hours (one generation) | P. falciparum luciferase growth in erythrocytes, 48 h | Potency, µM (top dose mostly 28.7 µM), actives largely listed as inhibitors | 310,000 compounds, 5.9% hits | AID 504832
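Compounds are pin-transferred into medium, infected erythrocytes (2% hematocrit, 0.1% parasitemia final) are added, and plates sit one parasite generation at 37 C in 5% CO2. Detection reagent is then added and luminescence measured.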
Pf growth 96h: P. falciparum growth inhibition at 96 hour, primary screen for plastid delayed-death inhibitors | P. falciparum luciferase reporter growth, 96 h | Potency, µM (series often up to 28.7 µM), actives largely listed as inhibitors | 320,000 compounds, 6.9% hits
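P. falciparum expressing integrated firefly luciferase, in erythrocytes at 2% hematocrit, 0.05% parasitemia, incubated with compounds 96 h at 37 C, 5% CO2. Growth inhibition read as loss of luminescence; two-generation exposure targets delayed-death apicoplast inhibitors.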
Hits are given with their value; [ ] = remark or other dose. Hits are enriched below; roughly 11% of the tested compounds scored in any of these assays. Unless noted, the call rests on the fitted dose curve; in most records, active means well fitted inhibition curve with a large enough effect; inconclusive means small, poorly fitted or top-dose-only effect, or another doubt; inactive means no such curve, though single readings can be large or run the other way.

`CN(C)C=Nc1ccc2nn(-c3ccccc3)nc2c1` gave VACV Venus inh inactive, Vaccinia mCherry inactive, HCV inhibitor inactive, NS1 inh inactive, Pf growth 48h inactive and Pf growth 96h inactive.
For COc1ccc2c(c1)OC(=O)CC2c1ccccc1OC (configuration not stated) the results were VACV Venus inh inactive, Vaccinia mCherry inactive and HCV inhibitor inconclusive.
Cc1cccc(-c2n[nH]c(=S)n2/N=C/c2ccco2)c1 was read as HCV inhibitor inactive, NS1 inh inactive, Pf growth 48h inactive and Pf growth 96h inactive.
`COC(=O)c1ccc(NC(=O)Nc2ccc(F)cc2F)cc1` gave VACV Venus inh inactive, Vaccinia mCherry inactive, HCV inhibitor 11µM, NS1 inh inactive, Pf growth 48h inactive and Pf growth 96h inactive.
For COc1ccccc1C(=O)N1N=C(c2ccc(NS(C)(=O)=O)cc2)CC1c1cccs1 (configuration not stated) the results were HCV inhibitor inactive, NS1 inh inactive, Pf growth 48h inactive[0.00184 µM] and Pf growth 96h inactive.
For O=C(Nc1nc2ccccc2[nH]1)c1ccc(F)cc1 the results were HCV inhibitor inactive, NS1 inh inactive, Pf growth 48h inactive and Pf growth 96h 1.47µM.
For Cn1nc(C(C)(C)C)cc1C(=O)NCc1cc(F)cc2c1OCOC2 the results were HCV inhibitor inconclusive, NS1 inh inactive, Pf growth 48h inconclusive and Pf growth 96h inconclusive.
For COc1ccc(C2CC(=O)c3cnc(NC(=O)c4ccccc4OC)nc3C2)c(OC)c1 (configuration not stated) the results were VACV Venus inh inconclusive, HCV inhibitor inconclusive, NS1 inh inactive, Pf growth 48h inconclusive and Pf growth 96h 9.3µM.
Screening COc1ccc(NS(=O)(=O)c2ccc3oc(SCc4ccc(F)cc4)nc3c2)cc1 returned VACV Venus inh inconclusive, Vaccinia mCherry inconclusive, HCV inhibitor 11µM, NS1 inh inactive, Pf growth 48h inactive and Pf growth 96h inconclusive.
For CCOc1ccccc1OCCCC(=O)N1CCN(S(=O)(=O)c2ccc(C)cc2C)CC1 the results were HCV inhibitor inactive, Pf growth 48h inconclusive and Pf growth 96h 10.4µM.
Screening Cc1ccc(NC(=O)CSc2nnc(CNC(=O)c3ccco3)o2)cc1Cl returned HCV inhibitor inactive, NS1 inh inconclusive, Pf growth 48h inactive and Pf growth 96h inactive.
For O=C(Nc1cc(S(=O)(=O)N2CCCCC2)ccc1N1CCCCC1)C1CC1 the results were HCV inhibitor inactive, NS1 inh inactive, Pf growth 48h 10µM and Pf growth 96h inconclusive.
Screening CC(C)=C1C2CCC1C(C(=O)Nc1sc(C)c(-c3ccc(C(C)C)cc3)c1C(N)=O)C2C(=O)O (configuration not stated) returned VACV Venus inh inconclusive, Vaccinia mCherry inactive, HCV inhibitor inconclusive, NS1 inh inactive, Pf growth 48h inconclusive and Pf growth 96h inconclusive.
For Cc1ccc(C(=O)NCCN2C3=NC[C@H](C)N3C[C@H]2Cc2ccc(O)cc2)cc1Br the results were VACV Venus inh inactive, Vaccinia mCherry inactive, HCV inhibitor inactive, NS1 inh inactive, Pf growth 48h inconclusive and Pf growth 96h 13.1µM.
`CCS(=O)(=O)N1CCCC(C(=O)NCCc2ccc(OC)c(OC)c2)C1` (configuration not stated) gave VACV Venus inh inactive, HCV inhibitor inactive, NS1 inh inactive, Pf growth 48h inactive and Pf growth 96h inactive.
Screening CCCNC(=O)CS(=O)Cc1nc(-c2ccc(OC)cc2)oc1C (configuration not stated) returned VACV Venus inh inactive, Vaccinia mCherry inactive, HCV inhibitor inactive, NS1 inh inactive and Pf growth 96h 14.7µM.
c1cc(-c2nc3cc(Oc4ccc5oc(-c6ccncc6)nc5c4)ccc3o2)ccn1 was read as NS1 inh inactive.
`Cc1cccc(-n2c(/C=C/c3ccc([N+](=O)[O-])o3)nc3ccccc3c2=O)c1` gave VACV Venus inh inactive, Vaccinia mCherry inactive, HCV inhibitor 10µM, NS1 inh inactive, Pf growth 48h inconclusive and Pf growth 96h inactive.
`Cc1cc(-c2ccccc2)nc(Oc2ccc(C(C)(C)C)cc2)c1S(C)(=O)=O` gave VACV Venus inh inactive, HCV inhibitor inactive, NS1 inh inactive, Pf growth 48h inconclusive and Pf growth 96h 13µM.
Screening Cc1cc(NC(c2cccnc2)c2ccc3cccnc3c2O)no1 (configuration not stated) returned VACV Venus inh 16µM, HCV inhibitor 2.5µM, NS1 inh inactive, Pf growth 48h 2.1µM and Pf growth 96h 4.1µM.
For CCc1cccc(NC(=O)C2CCCN(S(=O)(=O)c3cnc[nH]3)C2)c1 (configuration not stated) the results were VACV Venus inh inactive[7.34 µM], Vaccinia mCherry inactive[7.34 µM], HCV inhibitor inactive, NS1 inh inactive, Pf growth 48h inactive and Pf growth 96h inactive.
`CC1Cc2ccccc2N1C(=O)CSc1nnc2n1C(C)(C)Cc1ccccc1-2` (configuration not stated) gave HCV inhibitor inconclusive, NS1 inh inactive, Pf growth 48h inconclusive and Pf growth 96h 2.62µM.
For Cc1cc(NC(=O)c2cn(C3CCCCC3)c(=O)c3c2c2ccccc2n3C)no1 the results were VACV Venus inh inactive, Vaccinia mCherry inactive, HCV inhibitor 11µM, NS1 inh inactive and Pf growth 96h inconclusive.
`CN(CCOc1ccc(-c2ccn(S(=O)(=O)c3c(Cl)cccc3Cl)n2)cc1)c1ccccn1` gave VACV Venus inh inactive, Vaccinia mCherry inactive, HCV inhibitor inactive, NS1 inh inactive, Pf growth 48h inconclusive and Pf growth 96h 2.62µM.
C/C(=N/NC(=O)c1ccccc1)C(=O)O was read as VACV Venus inh inactive, Vaccinia mCherry inactive, HCV inhibitor inactive, NS1 inh inactive, Pf growth 48h inactive and Pf growth 96h inconclusive.
Screening Cc1cccc(N2CCN(Cc3nc(-c4ccc(F)cc4F)oc3C)CC2)n1 returned VACV Venus inh inactive, Vaccinia mCherry inactive, HCV inhibitor inconclusive, NS1 inh inactive, Pf growth 48h inactive and Pf growth 96h 10µM.
`CCNC(=O)C1(C)CCCN(C(=O)c2cc(C)nn2C(C)(C)C)C1` (configuration not stated) gave VACV Venus inh inactive and Vaccinia mCherry inactive.
Screening CC1=C/C(=N\OS(=O)(=O)c2ccccc2)C(C(C)C)=CC1=O returned VACV Venus inh inactive, Vaccinia mCherry inactive, HCV inhibitor inconclusive, NS1 inh inactive, Pf growth 48h inconclusive and Pf growth 96h inactive.
For Clc1ccccc1C(c1nnnn1Cc1ccco1)N1CCN(Cc2ccco2)CC1 (configuration not stated) the results were VACV Venus inh inactive, Vaccinia mCherry inactive, HCV inhibitor inactive, NS1 inh inactive, Pf growth 48h 14.7µM and Pf growth 96h inactive.
